Results as given in PubChem BioAssay (Tox21).
Results filed as inconclusive are left out. Calls of active or inactive are those of the source. Unless noted, calls follow the shape of the full dose curve.

Experiments:
[1] = Nuclear factor erythroid 2-related factor 2/antioxidant responsive element (Nrf2/ARE) small molecule agonists: qHTS cell viability counter screen in human keratinocytes (AID 1919968; active = well fitted curve in the direction sought with a large enough effect in the repeat runs; an effect the other way counts as inactive or inconclusive; also: nearly all actives have a fitted effect of over 55% in size; also: potency is read from the fitted curve at half-maximal effect)
In short: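 Stably transfected HaCaT (KeratinoSens), 1,500/well. Test agents in DMSO were applied for 23 h, 37 C/5% CO2. CellTiter-Fluor was incubated 1 h before the fluorescence read.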

[2] = Nuclear factor erythroid 2-related factor 2/antioxidant responsive element (Nrf2/ARE) small molecule agonists: luciferase reporter gene qHTS assay in human keratinocytes (AID 1919969); also: nearly all actives have a fitted effect of over 35% in size; also: potency is read from the fitted curve at half-maximal effect
[3] = target: Gonadotropin-releasing hormone receptor (Homo sapiens) (UniProt P30968); experiment: Human gonadotropin-releasing hormone receptor (GnRHR) small molecule agonists, calcium flux assay in GnRHR-HEK293 cells (AID 1920063); also: nearly all actives have a fitted effect of over 35% in size
In short: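 Stable human GnRHR HEK293 line. 18 h plating, then calcium dye for 1 h at 37 C. Agonist-mode compound addition from DMSO stocks; fluorescence monitored 3 min.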

[4] = target: KiSS-1 receptor (Homo sapiens) (UniProt Q969F8); experiment: Human kisspeptin (KISS1R) small molecule agonists, calcium flux assay in KISS1R-HEK293 cells (AID 1920064; active = well fitted curve in the direction sought with a large enough effect in the repeat runs; an effect the other way counts as inactive or inconclusive)
In short: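 After overnight (18 h) culture at 37 C/5% CO2, human KISS1R-HEK293 cells received calcium dye for 1 h, then test compound; emission at 540 nm (excitation 480 nm) was tracked for 3 min.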

[5] = G protein-coupled receptor (GPCR) small molecule agonists, calcium flux assay: HEK293 wild type cell line counter screen (AID 1920065); also: potency is read from the fitted curve at half-maximal effect
In short: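 Following 18 h incubation at 37 C/5% CO2, plates got calcium dye for 1 h; compounds, ATP or DMSO were then pinned in and fluorescence followed kinetically (480/540 nm).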

[6] = p53 small molecule agonists, cell-based qHTS assay with human liver microsomes: qHTS cell viability counter screen (AID 1963579); also: nearly all actives have a fitted effect of over 45% in size; also: potency is read from the fitted curve at half-maximal effect
In short: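 Metabolically activated exposure: compounds, human liver microsomes and NADPH (0.5 mg/mL final apiece) were added to p53RE-bla cells seeded 5 h earlier, left 16 h at 37 C, and then assessed for viability by CellTiter-Glo luminescence.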

[7] = p53 small molecule agonists, cell-based qHTS assay with rat liver microsomes: qHTS cell viability counter screen (AID 1963580); also: nearly all actives have a fitted effect of over 45% in size; also: potency is read from the fitted curve at half-maximal effect
In short: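 Cytotoxicity counter screen: intracellular ATP measured by CellTiter-Glo luminescence in the same wells as the beta-lactamase reporter read, on HCT-116 p53RE-bla cells exposed 16 h at 37 C to compounds with rat liver microsomes and NADPH, each 0.5 mg/mL final.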

[8] = p53 small molecule agonists, cell-based qHTS assay: qHTS cell viability counter screen (AID 1963581); also: nearly all actives have a fitted effect of over 45% in size; also: potency is read from the fitted curve at half-maximal effect
In short: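 qHTS counter screen: 16 h compound exposure at 37 C of p53RE-bla HCT-116 cells (4,000 per well, seeded 5 h prior), cell viability by ATP luminescence.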

[9] = target: 5-hydroxytryptamine receptor 2A (Homo sapiens) (UniProt P28223); experiment: 5-hydroxytryptamine receptor 2A (HTR2A) small molecule agonists, cell-based qHTS assay (AID 1963587); also: nearly all actives have a fitted effect of over 30% in size
In short: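 CHO cells stably expressing human HTR2A, plated 18 h, loaded with calcium dye 1 h at 37 C. Agonist mode: compounds added and intracellular calcium fluorescence recorded kinetically for 2 min at 1 sec intervals.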

[10] = target: Muscarinic acetylcholine receptor M1 (Homo sapiens) (UniProt P11229); experiment: Cholinergic receptor muscarinic 1 (CHRM1) small molecule antagonists, cell-based qHTS assay (AID 1963588); also: nearly all actives have a fitted effect of over 40% in size; also: potency is read from the fitted curve at half-maximal effect
In short: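 Compounds were tested at 15 concentrations in three independent runs. Dye-loaded CHRM1-CHO cells were exposed 5 min at room temperature before stimulation by acetylcholine added at 50nM. Intracellular calcium was read kinetically on FDSS for 3 min.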

[11] = target: Muscarinic acetylcholine receptor M1 (Homo sapiens) (UniProt P11229); experiment: Cholinergic receptor muscarinic 1 (CHRM1) small molecule agonists, cell-based qHTS assay (AID 1963589); also: nearly all actives have a fitted effect of over 35% in size
In short: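 Kinetic fluorescence (1 s intervals) of calcium-sensitive dye in human M1 CHO cells after compound addition; cells pre-incubated 18 h at 37 C/5% CO2 and dye-loaded 1 h.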

[12] = target: D(2) dopamine receptor (Homo sapiens) (UniProt P14416); experiment: Dopamine D2 receptor (DRD2) small molecule agonists, cell-based qHTS assay (AID 1963594); also: nearly all actives have a fitted effect of over 35% in size
In short: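 HEK293 cells stably expressing human DRD2, pre-treated with PDE inhibitor Ro20-1724 (0.1 mM final) and compound 10 min at room temperature, then stimulated with NKH477 (200nM […]) for 30 min. cAMP read by HTRF (665/620 nm).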

[13] = target: D(2) dopamine receptor (Homo sapiens) (UniProt P14416); experiment: Dopamine D2 receptor (DRD2) small molecule antagonists, cell-based qHTS assay (AID 1963595; active = well fitted inhibition curve with a large enough effect in the signal ratio in the repeat runs, with a control signal flat; the % refers to the signal ratio)
In short: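 Antagonist mode in DRD2-HEK293 cells: after compound addition with 0.1 mM Ro20-1724, cells received quinpirole (12 nM) and NKH477 (200 nM) for 30 min at room temperature; HTRF cAMP read after 1 h detection.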

[14] = target: 5-hydroxytryptamine receptor 2A (Homo sapiens) (UniProt P28223); experiment: 5-hydroxytryptamine receptor 2A (HTR2A) small molecule antagonists, cell-based qHTS assay (AID 1963586); also: nearly all actives have a fitted effect of over 45% in size
In short: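 CHO cells stably expressing human HTR2A were plated for 18 h at 37 C, then loaded with calcium dye for 1 h. Compounds were preincubated 5 min at room temperature before DOI (4 nM solution) was added. Kinetic fluorescence was read for 3 min.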

[15] = cAMP Responsive Elements (CRE) small molecule agonists, cell-based qHTS assay (AID 1963590)
In short: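 Test agents in DMSO were incubated 3 h at 37 C/5% CO2 with CRE-bla HEK 293T cells seeded 18 h earlier; LiveBLAzer B/G FRET substrate was added and read after 2 h at room temperature.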

[16] = cAMP Responsive Elements (CRE) small molecule antagonists, cell-based qHTS assay (AID 1963591; active = well fitted inhibition curve with a large enough effect in the signal ratio in the repeat runs, not every such curve was filed as active; the % refers to the signal ratio)
In short: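 Reporter line CRE-bla HEK 293T in dialyzed-FBS DMEM; cells preincubated 18 h, treated 3 h with compound plus NKH477 (0.25 uM final); LiveBLAzer FRET, 2 h RT.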

[17] = target: Beta-2 adrenergic receptor (Homo sapiens) (UniProt P07550); experiment: Adrenergic beta2 receptor (ADRB2) small molecule antagonists, cell-based qHTS assay (AID 1963592); also: series mostly up to about 92 µM; nearly all actives have a fitted effect of over 50% in size
In short: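 Assay format: CHO-ADRB2 cells, 18-20hr seeding at 37C/5% CO2, then compound plus 1nM isoproterenol agonist mix for 0.5hr RT. Homogeneous time-resolved fluorescence cAMP detection after 1hr, expressed as 665/615 nm ratio.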

[18] = target: Beta-2 adrenergic receptor (Homo sapiens) (UniProt P07550); experiment: Adrenergic beta2 receptor (ADRB2) small molecule agonists, cell-based qHTS assay (AID 1963593);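 also: CHO cells stably overexpressing human ADRB2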
In short: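 CHO cells stably over-expressing ADRB2 were plated overnight at 37C, then dosed with compounds plus a stimulation mix containing 100uM IBMX and 25uM Ro-20-1724 for 0.5hr at room temperature. cAMP was measured by HTRF competition, 1hr.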
% is scaled to controls: 0 for no effect and ±100 for the full control effect.

Chain of D(2) dopamine receptor (Homo sapiens) (P14416 whole entry, looked up): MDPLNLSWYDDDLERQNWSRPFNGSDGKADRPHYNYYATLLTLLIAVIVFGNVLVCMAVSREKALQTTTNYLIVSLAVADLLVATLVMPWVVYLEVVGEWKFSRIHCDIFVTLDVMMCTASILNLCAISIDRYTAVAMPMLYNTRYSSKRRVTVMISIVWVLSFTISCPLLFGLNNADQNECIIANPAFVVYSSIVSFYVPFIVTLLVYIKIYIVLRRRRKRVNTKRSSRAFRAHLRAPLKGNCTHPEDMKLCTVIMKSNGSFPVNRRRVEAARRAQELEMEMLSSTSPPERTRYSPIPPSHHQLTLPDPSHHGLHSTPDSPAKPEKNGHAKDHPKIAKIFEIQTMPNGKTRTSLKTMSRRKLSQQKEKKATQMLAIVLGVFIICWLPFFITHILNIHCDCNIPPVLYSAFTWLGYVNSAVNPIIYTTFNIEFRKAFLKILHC
Chain of Muscarinic acetylcholine receptor M1 (Homo sapiens) (P11229 whole entry, looked up): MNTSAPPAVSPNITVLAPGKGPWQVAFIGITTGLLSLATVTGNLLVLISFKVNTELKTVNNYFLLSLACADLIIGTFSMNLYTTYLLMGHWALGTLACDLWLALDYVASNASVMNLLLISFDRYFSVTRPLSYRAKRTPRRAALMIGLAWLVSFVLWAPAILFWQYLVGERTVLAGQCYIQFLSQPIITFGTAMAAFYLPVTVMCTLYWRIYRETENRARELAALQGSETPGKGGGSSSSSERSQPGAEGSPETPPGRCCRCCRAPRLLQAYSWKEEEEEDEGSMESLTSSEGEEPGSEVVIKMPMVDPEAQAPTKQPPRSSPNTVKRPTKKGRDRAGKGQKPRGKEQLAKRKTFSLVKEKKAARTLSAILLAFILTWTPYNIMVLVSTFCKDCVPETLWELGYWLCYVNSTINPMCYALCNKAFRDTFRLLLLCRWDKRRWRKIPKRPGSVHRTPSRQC
Chain of Gonadotropin-releasing hormone receptor (Homo sapiens) (P30968 whole entry, looked up): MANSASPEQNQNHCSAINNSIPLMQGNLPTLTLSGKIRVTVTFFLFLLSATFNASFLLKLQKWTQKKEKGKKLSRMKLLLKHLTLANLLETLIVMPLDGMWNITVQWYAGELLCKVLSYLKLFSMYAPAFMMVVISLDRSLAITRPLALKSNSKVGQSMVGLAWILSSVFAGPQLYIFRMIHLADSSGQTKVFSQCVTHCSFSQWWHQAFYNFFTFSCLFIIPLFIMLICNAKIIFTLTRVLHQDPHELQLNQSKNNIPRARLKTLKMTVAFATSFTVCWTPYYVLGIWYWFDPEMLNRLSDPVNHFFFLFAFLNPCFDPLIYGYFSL
Chain of Beta-2 adrenergic receptor (Homo sapiens) (P07550 whole entry, looked up): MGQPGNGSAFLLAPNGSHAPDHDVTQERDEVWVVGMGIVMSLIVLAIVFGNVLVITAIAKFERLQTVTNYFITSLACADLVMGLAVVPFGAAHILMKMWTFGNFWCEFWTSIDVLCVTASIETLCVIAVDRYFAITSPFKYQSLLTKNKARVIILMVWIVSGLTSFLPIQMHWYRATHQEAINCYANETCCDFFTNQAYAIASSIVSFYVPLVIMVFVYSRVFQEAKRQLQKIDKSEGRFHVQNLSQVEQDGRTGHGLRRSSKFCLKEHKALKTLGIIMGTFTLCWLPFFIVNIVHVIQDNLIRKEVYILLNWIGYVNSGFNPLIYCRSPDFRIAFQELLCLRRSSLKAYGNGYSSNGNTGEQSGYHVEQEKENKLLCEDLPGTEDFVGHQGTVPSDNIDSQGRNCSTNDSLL
Chain of KiSS-1 receptor (Homo sapiens) (Q969F8 whole entry, looked up): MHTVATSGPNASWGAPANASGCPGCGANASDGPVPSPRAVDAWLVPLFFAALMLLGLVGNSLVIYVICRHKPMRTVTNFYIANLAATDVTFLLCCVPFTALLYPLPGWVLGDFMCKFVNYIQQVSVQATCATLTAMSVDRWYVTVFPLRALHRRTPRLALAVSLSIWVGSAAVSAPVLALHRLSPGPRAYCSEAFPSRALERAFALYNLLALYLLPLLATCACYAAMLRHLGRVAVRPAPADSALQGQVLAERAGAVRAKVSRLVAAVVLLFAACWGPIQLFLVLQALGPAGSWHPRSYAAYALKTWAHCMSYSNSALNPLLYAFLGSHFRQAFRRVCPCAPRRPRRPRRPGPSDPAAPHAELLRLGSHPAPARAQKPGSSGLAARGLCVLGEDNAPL
Chain of 5-hydroxytryptamine receptor 2A (Homo sapiens) (P28223 whole entry, looked up): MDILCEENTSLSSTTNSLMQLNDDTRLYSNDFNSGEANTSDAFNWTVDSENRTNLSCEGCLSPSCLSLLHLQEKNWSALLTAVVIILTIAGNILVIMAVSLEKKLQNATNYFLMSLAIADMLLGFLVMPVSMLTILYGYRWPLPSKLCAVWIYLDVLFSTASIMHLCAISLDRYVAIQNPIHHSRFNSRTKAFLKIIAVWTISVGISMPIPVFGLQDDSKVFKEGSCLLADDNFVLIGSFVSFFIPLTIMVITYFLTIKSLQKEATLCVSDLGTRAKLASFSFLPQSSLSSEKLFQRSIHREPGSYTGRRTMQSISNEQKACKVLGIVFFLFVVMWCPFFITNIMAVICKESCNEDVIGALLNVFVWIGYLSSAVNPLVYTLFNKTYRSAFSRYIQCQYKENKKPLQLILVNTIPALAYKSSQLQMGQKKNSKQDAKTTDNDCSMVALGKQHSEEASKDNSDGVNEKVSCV

O=[N+]([O-])c1cc(C(F)(F)F)c(Cl)c([N+](=O)[O-])c1Nc1ncc(C(F)(F)F)cc1Cl
inactive: Potency [3] | Potency [4] | Potency [9] | Potency [11] | Potency [12] | Potency [13]
active: Potency [1] 9.69 µM | Potency [2] 6.11 µM | Potency [5] 1.23 µM | Potency [6] 45.8 µM | Potency [7] 25.7 µM | Potency [8] 40.8 µM | Potency [10] 0.472 µM

Nc1c(Br)cc(Br)c2c1C(=O)c1ccccc1C2=O
inactive: activity change, negative = cytotoxicity [1] -10.3% [at 19 µM] | activity, positive = activation [2] 4.98% [at 19 µM] | activity change [3] 1.8% [at 11.8 µM, hits give high values] | activation [4] 7.67% [at 15.8 µM] | activation [5] 0.165% [at 11.8 µM] | activity change, negative = cytotoxicity [6] 2.22% [at 13.5 µM] | activity change, negative = cytotoxicity [7] -8.42% [at 13.5 µM] | activity change, negative = cytotoxicity [8] 13.4% [at 13.5 µM] | activity, negative = inhibition [14] 6.3% [at 12.7 µM] | activation [9] -1.81% [at 15.9 µM] | activity, negative = inhibition [10] -4.93% [at 12.6 µM] | activation [12] -0.116% [at 19 µM] | activity change, negative = inhibition [13] 9% [at 18.9 µM]

CCNc1nc(NC(C)C(C)C)nc(SC)n1 (centres undefined)
inactive: Potency [1] | Potency [2] | Potency [3] | Potency [4] | Potency [5] | Potency [6] | Potency [7] | Potency [8] | Potency [14] | Potency [10] | Potency [15] | Potency [16] | Potency [17] | Potency [13]

O=C(Nc1ccc(F)cc1F)c1cccnc1Oc1cccc(C(F)(F)F)c1
inactive: Potency [1] | Potency [2] | Potency [3] | Potency [4] | Potency [5] | Potency [6] | Potency [7] | Potency [8] | Potency [14] | Potency [9] | Potency [11] | Potency [17] | Potency [12] | Potency [13]

COc1ccc(OC)c(CC(C)N)c1 (centres undefined)
inactive: Potency [1] | Potency [2] | Potency [3] | Potency [4] | Potency [5] | Potency [6] | Potency [7] | Potency [8] | Potency [10] | Potency [11] | Potency [15] | Potency [12] | Potency [13]

CCC(Cl)CCl (centres undefined)
inactive: Potency [1] | Potency [2] | Potency [3] | Potency [4] | Potency [5] | Potency [6] | Potency [7] | Potency [8] | Potency [14] | Potency [9] | Potency [11] | Potency [15] | Potency [16] | Potency [17] | Potency [18] | Potency [12] | Potency [13]

C[C@H](N)C(=O)c1ccccc1
inactive: Potency [1] | Potency [2] | Potency [3] | Potency [4] | Potency [5] | Potency [6] | Potency [7] | Potency [8] | Potency [14] | Potency [9] | Potency [10] | Potency [15] | Potency [16] | Potency [17]

CN(C)CCN(C)C
inactive: Potency [1] | Potency [2] | Potency [3] | Potency [4] | Potency [5] | Potency [6] | Potency [7] | Potency [8] | Potency [9] | Potency [11] | Potency [15] | Potency [16] | Potency [17] | Potency [18] | Potency [12] | Potency [13]

CCOP(=S)(OCC)SCSc1ccc(Cl)cc1
inactive: Potency [1] | Potency [2] | Potency [3] | Potency [4] | Potency [5] | Potency [6] | Potency [7] | Potency [8] | Potency [14] | Potency [9] | Potency [10] | Potency [11] | Potency [17] | Potency [18] | Potency [12] | Potency [13]

Cc1ccc2cc3c(ccc4ccccc43)c3c2c1CC3
inactive: Potency [1] | Potency [2] | Potency [3] | Potency [4] | Potency [5] | Potency [6] | Potency [7] | Potency [8] | Potency [15] | Potency [16] | Potency [17] | Potency [18] | Potency [12] | Potency [13]
